In PubChem BioAssay (NCATS):
Inconclusive results are not listed. Entries that show only a call come without a potency. Values without a mark were called inactive. The source made the active and inactive calls. Calls come from the whole dose curve; as a rule, active = well fitted curve in the direction sought with a large enough effect; inconclusive = small, poorly fitted or top-dose-only effect, or another doubt; inactive = no such curve, though single readings can be large; an effect the other way counts as inactive or inconclusive.

Tests used:
HaCat [1] = experiment: Cytotoxic Profiling of Annotated Libraries Using Quantitative High-Throughput Screening (AID 1296008); settings: Five cell lines viability, CellTiter-Glo ATP luminescence, 48-72 h; max response: stronger effect = lower value; note: nearly all actives have a fitted effect of over 60% in size; note: potency is the fitted concentration of half-maximal effect
How it was run: (§1)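 Compounds were pin-transferred onto cells and incubated 48 or 72 hr at 37 degree Celsius, 95% humidity. CellTiter-Glo was added, plates sat 10 min at room temperature, then ATP-coupled luminescence was imaged as the viability read-out.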

KB-3-1 = experiment: as above; settings: Five cell lines viability, CellTiter-Glo ATP luminescence, 48-72 h; max response: stronger effect = lower value
How it was run: as §1

NIH3T3 [2] = experiment: as above; settings: Five cell lines viability, CellTiter-Glo ATP luminescence, 48-72 h; max response: stronger effect = lower value
How it was run: as §1

HACAT [3] = experiment: qHTS assay to identify novel small-molecules to repurpose for Merkel cell carcinoma treatment (AID 1296009); settings: MCC and control cell lines, CellTiter-Glo viability, 72 h; at 44.8 µM (top of the series) unless noted; note: nearly all actives have a fitted effect of over 60% in size; note: potency is the fitted concentration of half-maximal effect
How it was run: (§2)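 qHTS format: cells treated with library compounds in DMSO across 8 (NPC) or 11 (MIPE) concentrations. Readout after 72 hr at 37 degree celsius was CellTiter-Glo luminescence.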

MCC-13 = experiment: as above; settings: MCC and control cell lines, CellTiter-Glo viability, 72 h; series mostly up to 46 µM
How it was run: as §2

MKL-1 = experiment: as above; settings: MCC and control cell lines, CellTiter-Glo viability, 72 h; series mostly up to 46 µM
How it was run: as §2

UISO = experiment: as above; settings: MCC and control cell lines, CellTiter-Glo viability, 72 h; series mostly up to 46 µM
How it was run: as §2

WaGa = experiment: as above; settings: MCC and control cell lines, CellTiter-Glo viability, 72 h; series mostly up to 46 µM
How it was run: as §2

MCC-26 = experiment: as above; settings: MCC and control cell lines, CellTiter-Glo viability, 72 h; series mostly up to 46 µM
How it was run: as §2

MKL-2 = experiment: as above; settings: MCC and control cell lines, CellTiter-Glo viability, 72 h; series mostly up to 46 µM
How it was run: as §2

C33A = experiment: Primary qHTS to identify gynecologic anti-cancer compounds using libraries of approved drugs and bioactive compounds (AID 1345084); settings: Gynecologic cancer cell panel viability, ATPlite luminescence, 48 h; series mostly up to 57.5 µM; note: nearly all actives have a fitted effect of over 55% in size
How it was run: (§3)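 Cells, 1,000 per well, plated 16 h, then exposed 48 h at 37 C to compounds. Viability by ATPlite luminescence after 15 min at room temperature.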

CAOV3 = experiment: as above; settings: Gynecologic cancer cell panel viability, ATPlite luminescence, 48 h; series mostly up to 57.5 µM
How it was run: as §3

CASKI = experiment: as above; settings: Gynecologic cancer cell panel viability, ATPlite luminescence, 48 h; series mostly up to 57.5 µM
How it was run: as §3

Hek293T = experiment: as above; settings: Gynecologic cancer cell panel viability, ATPlite luminescence, 48 h, control line for the selectivity index; series mostly up to 57.5 µM
How it was run: as §3

HEK293 = experiment: Cytotoxic Profiling of Annotated Libraries Using Quantitative High-Throughput Screening (AID 1296008); settings: Five cell lines viability, CellTiter-Glo ATP luminescence, 48-72 h; max response: stronger effect = lower value; note: nearly all actives have a fitted effect of over 60% in size; note: potency is the fitted concentration of half-maximal effect
How it was run: as §1

Es-2 = experiment: Primary qHTS to identify gynecologic anti-cancer compounds using libraries of approved drugs and bioactive compounds (AID 1345084); settings: Gynecologic cancer cell panel viability, ATPlite luminescence, 48 h; series mostly up to 57.5 µM; note: nearly all actives have a fitted effect of over 55% in size
How it was run: as §3

HeLa = experiment: as above; settings: Gynecologic cancer cell panel viability, ATPlite luminescence, 48 h; series mostly up to 57.5 µM
How it was run: as §3

NIH3T3 [4] = experiment: qHTS assay to identify novel small-molecules to repurpose for Merkel cell carcinoma treatment (AID 1296009); settings: MCC and control cell lines, CellTiter-Glo viability, 72 h; series mostly up to 44.8 µM; note: nearly all actives have a fitted effect of over 60% in size; note: potency is the fitted concentration of half-maximal effect
How it was run: as §2

N=C1SC(=Cc2ccc(-c3ccc4c(c3)C(=O)NC4=O)o2)C(=O)N1c1ccc(Br)cc1
outcome (HaCat [1]): inactive | outcome (KB-3-1): inactive | max response (NIH3T3 [2]): 1.79% | outcome (HACAT [3]): inactive | Potency (MCC-13): inactive | Potency (MKL-1): inactive | Potency (UISO): inactive | Potency (WaGa): inactive

CN1CCc2c(n(Cc3ccc(C(=O)NO)cc3)c3ccccc23)C1
Potency (MCC-13): inactive | Potency (MCC-26): inactive | Potency (MKL-2): 14.8 µM (active) | Potency (UISO): inactive | Potency (WaGa): 18.7 µM (active) | Potency (C33A): inactive | Potency (CAOV3): inactive | Potency (CASKI): inactive | Potency (Hek293T): inactive

COc1ccc2nc3cc(Cl)ccc3c(Nc3cc(CN4CCCC4)c(O)c(CN4CCCC4)c3)c2n1
outcome (HaCat [1]): inactive | max response (NIH3T3 [2]): -1.17% | outcome (HACAT [3]): inactive | Potency (MCC-13): inactive | Potency (MCC-26): inactive | Potency (UISO): inactive | Potency (WaGa): 18.7 µM (active)

Nc1ccn([C@@H]2O[C@H](CO)[C@@H](O)[C@H]2O)c(=O)n1
Potency (HaCat [1]): 29.6 µM (active) | Potency (NIH3T3 [2]): 0.526 µM (active) | Potency (MKL-1): 9.35 µM (active) | Potency (MKL-2): inactive | Potency (WaGa): 0.132 µM (active)

CN(C)S(=O)(=O)c1ccc2c(c1)C(=Cc1cc3c([nH]1)CCCC3)C(=O)N2
max response (KB-3-1): -0.966% | Potency (MCC-13): inactive | Potency (MKL-2): inactive | Potency (UISO): inactive | Potency (WaGa): inactive

CN(C)CC[C@H](CSc1ccccc1)Nc1ccc(S(=O)(=O)NC(=O)c2ccc(N3CCN(Cc4ccccc4-c4ccc(Cl)cc4)CC3)cc2)cc1[N+](=O)[O-]
Potency (HaCat [1]): 18.7 µM (active) | max response (KB-3-1): 2.51% | Potency (MCC-13): inactive | Potency (MCC-26): inactive | Potency (MKL-1): 1.18 µM (active) | Potency (MKL-2): 0.235 µM (active) | Potency (WaGa): 0.264 µM (active)

Clc1ccc(COC(Cn2ccnc2)c2ccc(Cl)cc2Cl)c(Cl)c1 (stereo unspecified)
Potency (MCC-13): inactive | Potency (MCC-26): inactive | Potency (MKL-1): inactive | Potency (MKL-2): inactive

O=C(Nc1ncc(SCCN2CCCC2)s1)[C@]1(c2ccc(S(=O)(=O)C3CC3)cc2)C[C@@H]1C1CCCCC1
Potency (HEK293): 16.6 µM (active) | Potency (NIH3T3 [2]): 23.5 µM (active) | Potency (MCC-13): inactive | Potency (MCC-26): inactive

COc1c(C)c2c(c(O)c1CC=C(C)CCC(=O)O)C(=O)OC2
max response (HaCat [1]): -8.02% | Potency (NIH3T3 [2]): 3.72 µM (active) | Potency (MKL-1): 4.69 µM (active) | Potency (MKL-2): 2.09 µM (active) | Potency (UISO): 9.35 µM (active) | Potency (WaGa): 3.32 µM (active)

CC1(C)OC2CC3C4CC(F)C5=CC(=O)C=CC5(C)C4C(O)CC3(C)[C@]2(C(=O)CO)O1 (stereo partly specified)
Potency (MCC-13): inactive | Potency (MCC-26): inactive | Potency (MKL-1): inactive | Potency (MKL-2): inactive | Potency (UISO): inactive | Potency (WaGa): inactive

COc1cc2c(cc1Cc1cccc(Cl)c1F)c(=O)c(C(=O)O)cn2[C@H](CO)C(C)C
max response (HaCat [1]): -24.6% | Potency (MCC-26): inactive | Potency (MKL-2): 18.7 µM (active)

CC(C)c1c(C(=O)Nc2ccccc2)c(-c2ccccc2)c(-c2ccc(F)cc2)n1CC[C@H](O)C[C@@H](O)CC(=O)O
Potency (HaCat [1]): 20.9 µM (active) | max response (NIH3T3 [2]): -10.9% | Potency (MCC-13): inactive | Potency (MCC-26): inactive | Potency (MKL-1): 18.7 µM (active) | Potency (MKL-2): 10.5 µM (active) | Potency (UISO): 14.8 µM (active) | Potency (WaGa): 23.5 µM (active)

CC1(C)C(N(O)C(=O)Nc2ccc(Cl)cc2)N(c2ccc(Cl)cc2)C(=O)N1CC(=O)NN=CC=Cc1ccc([N+](=O)[O-])o1 (stereo unspecified)
Potency (MCC-13): inactive | Potency (MCC-26): inactive | Potency (MKL-2): 23.5 µM (active) | Potency (UISO): inactive

C[C@@H]1C[C@H]2[C@@H]3CCC4=CC(=O)C=C[C@]4(C)[C@@]3(F)[C@@H](O)C[C@]2(C)[C@@]1(O)C(=O)CO
Potency (C33A): inactive | Potency (CAOV3): inactive | Potency (CASKI): inactive | Potency (Es-2): inactive | Potency (HeLa): inactive | Potency (Hek293T): inactive

O=C(C=Cc1ccc(O)cc1)c1ccc(O)cc1O
outcome (HaCat [1]): inactive | max response (NIH3T3 [2]): -8.95% | outcome (HACAT [3]): inactive | Potency (MCC-13): inactive | Potency (MCC-26): inactive | Potency (MKL-1): inactive | Potency (WaGa): inactive

CN[C@H]1[C@@H](O[C@@H]2[C@H](O[C@@H]3[C@@H](O)[C@@H](O)[C@@H](N=C(N)N)[C@@H](O)[C@@H]3N=C(N)N)O[C@H](C)[C@@]2(O)C=O)O[C@@H](CO)[C@@H](O)[C@H]1O
outcome (KB-3-1): inactive | activity change, negative = cytotoxicity (MCC-13): 0.63% [at 9.22 µM] | activity change, negative = cytotoxicity (MCC-26): -1.52% [at 9.22 µM] | activity change, negative = cytotoxicity (MKL-1): 0.557% [at 9.22 µM] | activity change, negative = cytotoxicity (MKL-2): 13.1% [at 9.22 µM] | activity change, negative = cytotoxicity (UISO): -3% [at 9.22 µM] | activity change, negative = cytotoxicity (WaGa): 11.2% [at 9.22 µM]

Cc1ccccc1C(=O)c1ccc(Nc2ccc(Br)cc2N)cc1Cl
max response (HaCat [1]): -2.01% | max response (NIH3T3 [2]): -21.7% | Potency (MCC-13): inactive | Potency (MCC-26): inactive | Potency (MKL-1): inactive | Potency (CAOV3): inactive | Potency (Es-2): inactive | Potency (HeLa): inactive | Potency (Hek293T): inactive

OC(c1cc(C(F)(F)F)nc2c(C(F)(F)F)cccc12)C1CCCCN1 (stereo unspecified)
outcome (HaCat [1]): inactive | outcome (HACAT [3]): inactive | Potency (MCC-13): inactive | Potency (MCC-26): inactive | Potency (MKL-1): inactive | Potency (UISO): inactive | Potency (WaGa): inactive

CCCCC(F)(F)[C@@]1(O)CC[C@H]2[C@H](CC(=O)[C@@H]2CCCCCCC(=O)O)O1
Potency (C33A): inactive | Potency (CAOV3): inactive | Potency (CASKI): inactive | Potency (Es-2): inactive | Potency (HeLa): inactive | Potency (Hek293T): inactive

O=C(O)Cc1cccc(OCCCN(Cc2cccc(C(F)(F)F)c2Cl)CC(c2ccccc2)c2ccccc2)c1
Potency (HEK293): 16.6 µM (active) | Potency (MCC-26): 26.4 µM (active) | Potency (MKL-1): inactive | Potency (MKL-2): inactive | Potency (WaGa): inactive

CC(C)(F)C[C@H](N[C@@H](c1ccc(-c2ccc(S(C)(=O)=O)cc2)cc1)C(F)(F)F)C(=O)NC1(C#N)CC1
outcome (HaCat [1]): inactive | max response (KB-3-1): 7.07% | max response (NIH3T3 [2]): -18% | outcome (HACAT [3]): inactive | Potency (MCC-13): inactive | Potency (MCC-26): inactive | Potency (MKL-1): inactive | Potency (MKL-2): inactive | Potency (UISO): inactive | Potency (WaGa): inactive

CN1C(=O)C[C@H](C(=O)N[C@@H](Cc2cnc[nH]2)C(=O)N2CCC[C@@H]2C(N)=O)NC1=O
max response (HaCat [1]): -3.47% | outcome (KB-3-1): inactive | outcome (NIH3T3 [2]): inactive | Potency (MCC-13): inactive | Potency (MCC-26): inactive | Potency (MKL-2): 6.62 µM (active) | Potency (NIH3T3 [4]): inactive | Potency (WaGa): 20.9 µM (active)
